{"source": "PubChem BioAssay AID602179", "about": "(National Center for Advancing Translational Sciences (NCATS), 2012)", "note": "The whole screen tested about 390,000 compounds, of which about 360 (0.092%) were called active. Many of the other results were omitted from the sample, so actives are more common in it than they were. Values without a mark were called inactive. The call rests on the fitted dose curve; in most records, active means well fitted inhibition curve with a large enough effect; inconclusive means small, poorly fitted or top-dose-only effect; inactive means no such curve, though single readings can be large or run the other way. On the % scale 0 is the no-effect control and ±100 the full control effect; potency means the concentration at half of the fitted maximal effect."}
{"molecular_target": "Isocitrate dehydrogenase [NADP] cytoplasmic (Homo sapiens) (UniProt O75874)", "sequence (O75874 whole entry R132H, stated change not applied)": "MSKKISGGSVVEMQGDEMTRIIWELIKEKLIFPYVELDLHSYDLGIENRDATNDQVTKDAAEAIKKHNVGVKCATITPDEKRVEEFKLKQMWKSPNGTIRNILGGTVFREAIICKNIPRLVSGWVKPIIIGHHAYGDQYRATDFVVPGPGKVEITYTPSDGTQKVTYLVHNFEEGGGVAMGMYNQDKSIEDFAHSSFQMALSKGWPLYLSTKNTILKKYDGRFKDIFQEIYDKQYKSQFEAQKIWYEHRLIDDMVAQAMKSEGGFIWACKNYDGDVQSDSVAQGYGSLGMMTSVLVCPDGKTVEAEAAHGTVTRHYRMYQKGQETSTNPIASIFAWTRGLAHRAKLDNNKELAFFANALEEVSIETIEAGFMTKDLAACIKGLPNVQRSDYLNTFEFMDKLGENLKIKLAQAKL", "test": "qHTS for Inhibitors of mutant isocitrate dehydrogenase 1 (IDH1): qHTS; further: nearly all actives have a fitted effect of over 65% in size", "conditions": "IDH1-R132H enzyme, NADPH consumption, diaphorase/resazurin fluorescence; series mostly up to 76.6 µM; activity change, negative = inhibition: at the top concentration", "from_the_text": "Unbiased genomic sequencing for 22 glioma genomes found recurrent mutation of isocitrate dehydrogenase 1 (IDH1) on chromosome 2q33-a gene encoding the cytosolic isoform of IIDH1associated with the tricarboxylic acid cycle (TCA) that catalyzes the oxidative decarboxylation of isocitrate, yielding alpha-ketoglutarate and CO2 via NADP+ to NADPH conversion. Subsequent studies confirmed the recurrent IDH mutations in up to 70% of secondary gliomas and in 10% of AML cases. […] This in effect defines IDH1 as an oncogene, and provides an extraordinary opportunity to discover chemical probes against mutant IDH1 that may translate into much needed new therapies for glioma and AML patients. […] NIH Chemical Genomics Center [NCGC] NIH Molecular Libraries Probe Centers Network [MLPCN] MLPCN Grant: DA032129 Assay Submitter (PI): Lenny Dang, Agios Pharmaceuticals\nIDH1-R132H (0.5 ug/mL) was dispensed into black, solid-bottom 1536-well plates at 3 uL/well in 20 mM Tris-HCl (pH 7.5), 150 mM NaCl, 10 mM MgCl2, 4 mM beta-ME, and 0.05% protease-free BSA. Then, 23 nL of compounds or DMSO were delivered to each well using a pin tool. A pre-read was run on the Viewlux to identify fluorescent compounds (540 nm excitation filter, 598 nm emission filter, bodipy mirror and 2 second exposure). After 30 minutes of incubation with compound, 3 uL of substrate mix were dispensed (0.016 mM NADPH, 2 mM alpha-KG, 20 mM Tris-HCl (pH 7.5), 150 mM NaCl, 10 mM MgCl2, and 0.05% protease-free BSA). Plates were spun for 1 min at 1000xg and incubated at room temperature for 80 min. Then 1.5 uL of each detection reagent component for the coupling system were added (0.12 mg/mL diaphorase and 0.072 mM resazurin, each in 20 mM Tris-HCl (pH 7.5), 150 mM NaCl, 10 mM MgCl2, and 0.05% protease-free BSA ) The protein, substrate and two detection components were maintained at 4 °C throughout the screen. Additionally, the substrate and resazurin reagents were protected from light. The plates were measured on an Envision plate reader for fluorescence signal using a 540 nm excitation filter and 590 nm emission filter with 10 flashes. 1x and 0x (no-enzyme) IDH1-R132H enzyme control were used to normalize %Activity of identified inhibitors; 0x enzyme values corresponded to 100% Activity (full inhibition), while 1x IDH1-R132H enzyme values were used to normalize 0%Activity (no inhibition). Concentration-response curves were fitted to the signals arising from the resulting fluorescence. The concentration-effect curves were then classified based on curve quality (r2), response magnitude and degree of measured activity, and compounds were subsequently categorized based on their curve class. […] Keywords: isocitrate dehydrogenase, IDH1, IDH1-R132H, MLSMR, MLPCN, NIH Roadmap, qHTS, NCGC", "units": {"activity change, negative = inhibition": "%"}}
{"smiles": "Cc1ccc(S(=O)(=O)N(Cc2nc(-c3ccc(Cl)cc3)no2)C2CCCCC2)cc1", "activity change, negative = inhibition": 0.339}
{"smiles": "COc1cc(OC)c(N(C)C(=O)c2cc3c(=O)oc4ccccc4c3s2)cc1Cl", "activity change, negative = inhibition": -4.35}
{"smiles": "CCc1ccc(NC(=O)C2CCCN2S(=O)(=O)c2ccc3nc(-c4ccccc4)[nH]c3c2)cc1", "note": "(stereo unspecified)", "activity change, negative = inhibition": 12.1}
{"smiles": "Cc1ccc(Nc2nc3ccccc3nc2-n2nc(C)cc2C)c(Cl)c1", "activity change, negative = inhibition": 0}
{"smiles": "Cc1ccc(CCNC(=O)c2ccc3c(c2)N(Cc2cc(C)ccc2C)C(=O)c2ccccc2S3=O)cc1", "note": "(stereo unspecified)", "activity change, negative = inhibition": -5.3}
{"smiles": "COc1cc(OC)c(C2C=C(C(=O)O)Nc3ncnn32)cc1OC", "note": "(stereo unspecified)", "activity change, negative = inhibition": -1.93}
{"smiles": "N#Cc1nc(/C=C/c2ccc(F)cc2)oc1NCc1ccc(F)cc1", "activity change, negative = inhibition": -16.7}
{"smiles": "COc1ccc(Cl)cc1NC(=O)CSc1nc2ccccc2c2nc(-c3ccccc3)nn12", "activity change, negative = inhibition": 11.3}
{"smiles": "CC1CN(C(=O)N2CCC(C(=O)NCc3cccs3)CC2)c2ccccc2O1", "note": "(stereo unspecified)", "activity change, negative = inhibition": 13.4}
{"smiles": "CC1CCCCN1S(=O)(=O)c1ccc(F)c(C(=O)Nc2ccccc2C(F)(F)F)c1", "note": "(stereo unspecified)", "activity change, negative = inhibition": -7.74}
{"smiles": "O=C(c1ccccc1F)N1CCC(c2nc3c(nnn3Cc3cccc(F)c3)c(=O)[nH]2)CC1", "activity change, negative = inhibition": 7.98}
{"smiles": "O=C(CCc1ccccc1)NCc1ccc2c(c1)CCN2C(=O)c1ccccc1", "activity change, negative = inhibition": -11.1}
{"smiles": "COc1ccc(S(=O)(=O)c2c(Nc3ccc(C)cc3)sc(C(=O)c3ccc(C)cc3)c2N)cc1", "activity change, negative = inhibition": -3.17}
{"smiles": "COc1ccc(CCNC(=O)c2ccc3c(c2)nc(C)n3-c2ccc(Br)cc2)cc1OC", "activity change, negative = inhibition": 6.54}
{"smiles": "O=C(Nc1nc2c(s1)CCCC2)c1ccccc1F", "activity change, negative = inhibition": 5.05}
{"smiles": "CN(Cc1ccccc1)S(=O)(=O)c1ccc(F)c(C(=O)Nc2cccc(Cl)c2Cl)c1", "activity change, negative = inhibition": 0}
{"smiles": "O=C(/C=C/c1ccccc1)Nc1cc(-c2nc3cc(Cl)ccc3o2)ccc1Cl", "activity change, negative = inhibition": 3.86}
{"smiles": "NS(=O)(=O)c1ccc2nc(NC(=O)COc3ccccc3)sc2c1", "activity change, negative = inhibition": 16.5}
{"smiles": "CCCCc1nn2c(=O)cc(COC(=O)c3ccccc3NC(=O)C(C)(C)C)nc2s1", "activity change, negative = inhibition": -4.52}
{"smiles": "Cc1ccccc1CNC(=O)CCc1cn(Cc2ccccc2C)c2ccccc12", "activity change, negative = inhibition": 0}
{"smiles": "O=C(CSc1nnc(CNC(=O)c2ccccc2)n1-c1ccc(F)cc1)Nc1ccccc1F", "activity change, negative = inhibition": -2.52}
{"smiles": "COc1cc(NC(=O)CSc2nc3nc(C)c(Cc4ccc(C)cc4)c(C)n3n2)cc(OC)c1OC", "activity change, negative = inhibition": -14.1}
{"smiles": "O=S(=O)(c1ccc(Br)cc1)c1nnn2c1nc(N1CCOCC1)c1sccc12", "activity change, negative = inhibition": 7.56}
{"smiles": "O=c1c(=O)n(Cc2c(F)cccc2Cl)ccn1Cc1ccccc1", "activity change, negative = inhibition": -0.719}
{"smiles": "O=C(NC(Nc1nc2ccc([N+](=O)[O-])cc2s1)(C(F)(F)F)C(F)(F)F)c1ccccc1", "Potency": "9.27 µM (active)"}
{"smiles": "O=C(COc1ccc(Cl)cc1)Nc1ccccc1OCc1cc(=O)n2ccccc2n1", "activity change, negative = inhibition": -3.61}
